Results reported in PubChem BioAssay.
Calls of active or inactive are those of the source. Unless noted, no rule for the calls is given here.

Legend:
[1] = compound effects on lung adenocarcinoma cell viability – A549, calcein-AM fluorescence, 48 h, basal, profiling panel (AID 1162); conditions: higher = more signal; also: test concentration not given here
[2] = compound effects on differentiated 3T3-L1 adipocyte viability – cell-based, 3T3-L1 adipocytes, calcein-AM fluorescence, 48 h, basal, profiling panel (AID 1163); conditions: 3T3-L1 adipocytes viability, higher = more signal; also: test concentration not given here
[3] = compound effects on hepatocellular carcinoma cell viability – HepG2, calcein-AM fluorescence, 48 h, basal, profiling panel (AID 1164); conditions: higher = more signal; also: test concentration not given here
[4] = compound effects on multiple myeloma cell viability – MM1S, calcein-AM fluorescence, 48 h, basal, profiling panel (AID 1165); conditions: higher = more signal; also: test concentration not given here
[5] = calcein-AM signal in unstimulated myeloma cells – cell-based, calcein-AM fluorescence, 48 h, PK04 Diversity Set, profiling panel (AID 1166); conditions: RPMI8226 myeloma viability, higher = more signal;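 also: cells grown under basal conditions without added stimulus; test concentration not given here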
[6] = JC-1 mitochondrial signal, unstimulated HepG2 cells – cell-based, JC-1 fluorescence, 24 h, 100 nL compound, profiling panel (AID 1167); conditions: HepG2 mitochondrial potential, higher = more signal; also: test concentration not given here
[7] = JC-1 mitochondrial signal, unstimulated adipocytes – cell-based, JC-1 fluorescence, 3T3-L1 adipocytes, 24 h, 100 nL compound, profiling panel (AID 1168); conditions: JC-1 mitochondrial fluorescence, higher = more signal, called active from +8 up or from −8 down; also: test concentration not given here
[8] = JC-1 mitochondrial signal, unstimulated myeloma cells – cell-based, JC-1 fluorescence, RPMI8226, 24 h, 100 nL compound, profiling panel (AID 1169); conditions: JC-1 mitochondrial potential fluorescence, higher = more signal; also: test concentration not given here
[9] = JC-1 mitochondrial signal, unstimulated MM1S myeloma – cell-based, JC-1 fluorescence, 24 h, 100 nL compound, profiling panel (AID 1170); conditions: MM1S mitochondrial potential, higher = more signal; also: test concentration not given here
[10] = resazurin metabolic signal in A549 cells – cell-based, resazurin fluorescence, 24 h, PK04 Diversity Set, profiling panel (AID 1171); conditions: A549 viability, higher = more signal, called active from +8 up or from −8 down; also: test concentration not given here
[11] = resazurin metabolic signal in HepG2 cells – cell-based, resazurin fluorescence, 24 h, PK04 Diversity Set, profiling panel (AID 1172); conditions: HepG2 viability, higher = more signal; also: test concentration not given here
[12] = budding yeast growth changes without added modifier – OD600, strain BY4716, 24 h, basal condition, primary screen (AID 1173); conditions: S. cerevisiae BY4716 growth, OD600, 24 h; higher = more signal, called active from +8 up or from −8 down
[13] = viability profiling in MM1S myeloma cells – cell-based, resazurin fluorescence, basal, 24 h, PK04 Diversity Set, profiling panel (AID 1174); conditions: higher = more signal, called active from +8 up or from −8 down; also: test concentration not given here
[14] = target: Dihydroorotate dehydrogenase (quinone), mitochondrial (Plasmodium falciparum (isolate 3D7)) (UniProt Q08210); experiment: inhibition of P. falciparum DHODH – biochemical, C-terminal His tag, absorbance 600 nm, primary screen (AID 1175); conditions: PfDHODH enzyme, DCIP absorbance 600 nm; higher = more signal, called active from +8 up or from −8 down;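 also: recombinant parasite enzyme with a five histidine tag at its C terminus; test concentration not given here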
Dihydroorotate dehydrogenase (quinone), mitochondrial (Plasmodium falciparum (isolate 3D7)), sequence (Q08210 whole entry, looked up): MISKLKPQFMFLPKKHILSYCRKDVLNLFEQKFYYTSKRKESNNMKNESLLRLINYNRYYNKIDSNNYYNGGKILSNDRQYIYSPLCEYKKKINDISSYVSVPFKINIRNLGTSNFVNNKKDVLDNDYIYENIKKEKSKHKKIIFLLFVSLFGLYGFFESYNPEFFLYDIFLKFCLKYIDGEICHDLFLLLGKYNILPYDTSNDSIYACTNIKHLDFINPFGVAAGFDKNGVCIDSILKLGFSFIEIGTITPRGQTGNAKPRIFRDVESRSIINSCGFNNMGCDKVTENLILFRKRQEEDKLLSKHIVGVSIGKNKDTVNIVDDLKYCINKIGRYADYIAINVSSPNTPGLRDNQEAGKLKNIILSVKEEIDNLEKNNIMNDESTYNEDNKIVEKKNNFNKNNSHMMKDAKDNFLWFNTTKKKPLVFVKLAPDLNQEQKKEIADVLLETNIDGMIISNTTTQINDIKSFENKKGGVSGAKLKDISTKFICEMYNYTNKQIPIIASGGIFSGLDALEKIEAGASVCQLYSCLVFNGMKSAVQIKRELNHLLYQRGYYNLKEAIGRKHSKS

[15] = inhibition of PAO1 biofilm formation – strain PAO1, LB-PBS medium, absorbance 600 nm, primary screen (AID 1176); also: test concentration not given here; conditions: P. aeruginosa PAO1 growth/biofilm, A600, 12 h; higher = more signal
[16] = growth modulation of vineyard yeast isolate – strain RM11-1a, OD600, basal, 24 h, primary screen (AID 1177);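 also: cultures grown under basal conditions with no added stressor; test concentration not given here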; conditions: S. cerevisiae RM11-1a growth, OD600, 24 h; higher = more signal, called active from +8 up or from −8 down
[17] = growth of efflux-deficient E. coli DRC39 – strain DRC39, OD650, 24 h, E. coli filamentation inducers, primary screen (AID 1178);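 also: growth measured as culture turbidity by optical density at 650 nm; test concentration not given here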; conditions: E. coli DRC39 acrAB, higher = more signal, called active from +8 up or from −8 down
[18] = growth of efflux-deficient E. coli DRC39 – strain DRC39, OD650, 48 h, E. coli filamentation inducers, primary screen (AID 1179);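 also: screen aims at cell division blockers that make cells filament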; conditions: E. coli DRC39 delta-acrAB growth, higher = more signal, called active from +8 up or from −8 down
[19] = viability profiling in RPMI8226 myeloma cells – cell-based, resazurin fluorescence, basal, 24 h, PK04 Diversity Set, profiling panel (AID 1180); conditions: higher = more signal;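 also: RPMI8826 multiple myeloma cell line at 5000 cells per well; test concentration not given here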
[20] = target: E3 ubiquitin-protein ligase XIAP (Homo sapiens) (UniProt P98170); experiment: small molecules binding XIAP protein – biophysical, small-molecule microarray, fluorescence 635 nm, primary screen (AID 1181); conditions: higher = more signal;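 also: score merges 667 nm emission and signal to noise over triplicate slides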
E3 ubiquitin-protein ligase XIAP (Homo sapiens), sequence (P98170 whole entry, looked up): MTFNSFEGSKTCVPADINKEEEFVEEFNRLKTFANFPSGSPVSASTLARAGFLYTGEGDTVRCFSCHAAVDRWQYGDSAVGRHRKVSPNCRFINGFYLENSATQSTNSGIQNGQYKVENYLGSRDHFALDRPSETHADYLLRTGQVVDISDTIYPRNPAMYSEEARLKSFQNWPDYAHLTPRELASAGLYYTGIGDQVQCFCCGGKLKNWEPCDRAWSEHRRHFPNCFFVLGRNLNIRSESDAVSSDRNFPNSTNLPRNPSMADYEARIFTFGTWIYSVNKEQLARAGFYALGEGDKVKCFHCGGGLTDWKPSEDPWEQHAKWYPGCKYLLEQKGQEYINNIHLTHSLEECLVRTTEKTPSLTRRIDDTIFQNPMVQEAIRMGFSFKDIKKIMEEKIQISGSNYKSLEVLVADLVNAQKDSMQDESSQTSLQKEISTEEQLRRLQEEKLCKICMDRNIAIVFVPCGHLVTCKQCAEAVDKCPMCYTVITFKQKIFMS

SMILES: CC(C)CNC(=O)[C@@H]1c2ccccc2C(=O)N(Cc2cc(C(F)(F)F)cc(C(F)(F)F)c2)[C@H]1c1ccc(CO)cc1
- z-score [1]: 0.099
- z-score [2]: 0.628
- z-score [3]: -0.155
- z-score [4]: 0.37
- z-score [5]: -0.754
- z-score [6]: 0.363
- z-score [7]: -0.861 (inactive)
- z-score [8]: 0.428
- z-score [9]: 1.25
- z-score [10]: -0.0372 (inactive)
- z-score [11]: -1.16
- z-score [12]: 0.578 (inactive)
- z-score [13]: 0.889 (inactive)
- composite z-score [14]: -0.697 (inactive)
- z-score [15]: -0.171 (inactive)
- z-score [16]: 0.927 (inactive)
- z-score [17]: 0.898 (inactive)
- z-score [18]: 0.343 (inactive)
- z-score [19]: 1.29
- composite z-score [20]: -0.198

SMILES: [N-]=[N+]=NCc1ccccc1C[C@]1(C(=O)NCC(O)CO)N=C(c2ccc(OCCCO)cc2)O[C@H]1c1ccccc1N=[N+]=[N-] (stereo not given in full)
- z-score [1]: -0.13
- z-score [2]: 1.27
- z-score [3]: -0.35
- z-score [4]: -1.09
- z-score [5]: -1.11
- z-score [6]: 0.0849
- z-score [7]: 1.19 (inactive)
- z-score [8]: -0.893
- z-score [9]: -0.384
- z-score [10]: 0.0953 (inactive)
- z-score [11]: 0.207
- z-score [12]: 0.664 (inactive)
- z-score [13]: -0.403 (inactive)
- composite z-score [14]: 1.83 (inactive)
- z-score [15]: 0.208 (inactive)
- z-score [16]: 2.8 (inactive)
- z-score [17]: 1.22 (inactive)
- z-score [18]: 0.0128 (inactive)
- z-score [19]: -0.986
- composite z-score [20]: -0.0057

SMILES: CN(C)CCCCNC(=O)[C@H]1C[C@H]2C(=O)N[C@@H](Cc3ccccc3)C(=O)N2[C@H]1c1ccc(O)cc1
- z-score [1]: -0.451
- z-score [2]: 0.7
- z-score [3]: -0.98
- z-score [4]: -0.417
- z-score [5]: 0.287
- z-score [6]: -0.77
- z-score [7]: -0.248 (inactive)
- z-score [8]: -0.136
- z-score [9]: -0.149
- z-score [10]: -0.1 (inactive)
- z-score [11]: -0.0562
- z-score [12]: -0.5 (inactive)
- z-score [13]: -0.0866 (inactive)
- composite z-score [14]: -16.7 (active)
- z-score [15]: 2.86 (inactive)
- z-score [16]: 0.466 (inactive)
- z-score [17]: -0.539 (inactive)
- z-score [18]: -0.855 (inactive)
- z-score [19]: -0.0845
- composite z-score [20]: 0.0256

SMILES: COc1cc(C(O)C2C=CC3C(=O)N(c4ccccc4)C(=O)C3N2Nc2ccc(C#N)cc2)cc(OC)c1OC (stereo not given)
- z-score [1]: -1.26
- z-score [2]: 0.0434
- z-score [3]: -0.272
- z-score [4]: 0.0375
- z-score [5]: -0.269
- z-score [6]: -1.36
- z-score [7]: -1.51 (inactive)
- z-score [8]: 0.433
- z-score [9]: -0.314
- z-score [10]: -0.404 (inactive)
- z-score [11]: -1.28
- z-score [12]: -2.44 (inactive)
- z-score [13]: -1.62 (inactive)
- composite z-score [14]: 0.198 (inactive)
- z-score [15]: 1.36 (inactive)
- z-score [16]: -0.343 (inactive)
- z-score [17]: -0.914 (inactive)
- z-score [18]: -0.386 (inactive)
- z-score [19]: -0.919
- composite z-score [20]: 0.0819

SMILES: CC(C)(C)OC(=O)CC[C@@]1(C(=O)O)N=C(c2ccc(OCCCO)cc2)O[C@@H]1c1ccccc1N=[N+]=[N-]
- z-score [1]: 0.188
- z-score [2]: -0.364
- z-score [3]: 0.218
- z-score [4]: -0.0694
- z-score [5]: -0.385
- z-score [6]: -2.88
- z-score [7]: -1.08 (inactive)
- z-score [8]: -0.759
- z-score [9]: -1.12
- z-score [10]: 0.0421 (inactive)
- z-score [11]: 0.166
- z-score [12]: 0.523 (inactive)
- z-score [13]: -0.789 (inactive)
- composite z-score [14]: 0.0016 (inactive)
- z-score [15]: 0.659 (inactive)
- z-score [16]: 0.0589 (inactive)
- z-score [17]: 0.428 (inactive)
- z-score [18]: 0.367 (inactive)
- z-score [19]: -0.105
- composite z-score [20]: -0.187

SMILES: Cc1ccc(F)cc1S(=O)(=O)N[C@@H]1CCN(Cc2ccc(-c3ccccc3)cc2)C1
- z-score [1]: -1.8
- z-score [2]: -1.3
- z-score [3]: -4.73
- z-score [4]: -3.15
- z-score [5]: -4.09
- z-score [6]: -1.82
- z-score [7]: -0.516 (inactive)
- z-score [8]: -0.69
- z-score [9]: -2.99
- z-score [10]: -0.464 (inactive)
- z-score [11]: -0.603
- z-score [12]: -19.1 (active)
- z-score [13]: -3.27 (inactive)
- composite z-score [14]: -0.427 (inactive)
- z-score [15]: 0.425 (inactive)
- z-score [16]: -22.4 (active)
- z-score [17]: -20.5 (active)
- z-score [18]: -20 (active)
- z-score [19]: -2.16
- composite z-score [20]: 0.0368

SMILES: CC(=O)Nc1cc(Br)ccc1C(=O)O
- z-score [1]: 0.665
- z-score [2]: 0.747
- z-score [3]: 0.332
- z-score [4]: -0.906
- z-score [5]: -0.178
- z-score [6]: -0.598
- z-score [7]: -0.672 (inactive)
- z-score [8]: -0.685
- z-score [9]: 1.05
- z-score [10]: -0.243 (inactive)
- z-score [11]: -0.128
- z-score [12]: 0.311 (inactive)
- z-score [13]: 0.161 (inactive)
- composite z-score [14]: -0.398 (inactive)
- z-score [15]: -0.103 (inactive)
- z-score [16]: -0.129 (inactive)
- z-score [17]: -0.141 (inactive)
- z-score [18]: -0.535 (inactive)
- z-score [19]: 0.357
- composite z-score [20]: -0.239

SMILES: COC(=O)c1ccc(C(O)C2C=CC3C(=O)N(c4ccccc4)C(=O)C3N2Nc2ccc(C#N)cc2)o1 (stereo not given)
- z-score [1]: 0.88
- z-score [2]: 0.0728
- z-score [3]: 2.04
- z-score [4]: -0.182
- z-score [5]: -1.52
- z-score [6]: 0.822
- z-score [7]: -0.559 (inactive)
- z-score [8]: 0.111
- z-score [9]: -0.849
- z-score [10]: 0.276 (inactive)
- z-score [11]: -0.407
- z-score [12]: -0.959 (inactive)
- z-score [13]: -0.582 (inactive)
- composite z-score [14]: -0.847 (inactive)
- z-score [15]: 1.38 (inactive)
- z-score [16]: 0.0055 (inactive)
- z-score [17]: -1.52 (inactive)
- z-score [18]: -0.249 (inactive)
- z-score [19]: -0.357
- composite z-score [20]: -0.22

SMILES: COc1c(C)cc(-c2cc3c(c(-c4ccc(Oc5ccccc5)cc4)n2)[Si](C(C)C)(C(C)C)OC3)cc1C
- z-score [1]: -0.342
- z-score [2]: -0.616
- z-score [3]: 0.285
- z-score [4]: -0.66
- z-score [5]: -0.11
- z-score [6]: -1.3
- z-score [7]: -0.528 (inactive)
- z-score [8]: 0.103
- z-score [9]: 0.0963
- z-score [10]: 0.624 (inactive)
- z-score [11]: -0.566
- z-score [12]: 2.09 (inactive)
- z-score [13]: -0.391 (inactive)
- composite z-score [14]: 0.567 (inactive)
- z-score [15]: 1.18 (inactive)
- z-score [16]: 1.19 (inactive)
- z-score [17]: -0.227 (inactive)
- z-score [18]: -0.707 (inactive)
- z-score [19]: -0.155
- composite z-score [20]: -0.187
